Screens (PubChem)
In the library only some 4% were active in any assay of this set; here they are far more common.
DENV2 CPE: inhibitors of DENV2 cytopathic effect, primary screen, cell-based, plate reader, single concentration; DENV2-infected cells, cytopathic effect rescue; 1.7% of 350,000 active; AID 651640, 2012; CPE inhibition, % at 9.99 µM; in the data active = CPE inhibition above about 20%, passing the limit was not always enough; tested in BHK-21 cells;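 also: 0% = median of neutral control wells and 100% = median of positive control wells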
ERAP1 inh: human ERAP1 aminopeptidase inhibitors, primary screen, biochemical, single point, plate reader. inhibition, % at 10.7 µM. 0.15% of 340,000 active. recombinant ERAP1, Leu-AMC fluorescence, 60 min;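 active = mean replicate inhibition of at least 30%, or all replicates individually reaching that 30% level; inactive = mean below 30% and not every replicate reaching it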;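 also: 0% = neutral control wells and 100% = L-leucinethiol positive control wells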
AF4-AF9 inh: inhibitors of AF4 peptide binding to AF9, primary screen, biochemical, AlphaScreen, biotin-AF4 peptide, FLAG-AF9, single point; Protein AF-9 (Homo sapiens), P42568; inhibition, % at 10 µM; 0.47% of 350,000 active;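 active = every replicate reaching a set inhibition limit, whatever the replicate mean, cut at about 25% in these data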;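 also: 0% = plate neutral control median and 100% = total signal loss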
Target sequence (P42568 whole entry, looked up): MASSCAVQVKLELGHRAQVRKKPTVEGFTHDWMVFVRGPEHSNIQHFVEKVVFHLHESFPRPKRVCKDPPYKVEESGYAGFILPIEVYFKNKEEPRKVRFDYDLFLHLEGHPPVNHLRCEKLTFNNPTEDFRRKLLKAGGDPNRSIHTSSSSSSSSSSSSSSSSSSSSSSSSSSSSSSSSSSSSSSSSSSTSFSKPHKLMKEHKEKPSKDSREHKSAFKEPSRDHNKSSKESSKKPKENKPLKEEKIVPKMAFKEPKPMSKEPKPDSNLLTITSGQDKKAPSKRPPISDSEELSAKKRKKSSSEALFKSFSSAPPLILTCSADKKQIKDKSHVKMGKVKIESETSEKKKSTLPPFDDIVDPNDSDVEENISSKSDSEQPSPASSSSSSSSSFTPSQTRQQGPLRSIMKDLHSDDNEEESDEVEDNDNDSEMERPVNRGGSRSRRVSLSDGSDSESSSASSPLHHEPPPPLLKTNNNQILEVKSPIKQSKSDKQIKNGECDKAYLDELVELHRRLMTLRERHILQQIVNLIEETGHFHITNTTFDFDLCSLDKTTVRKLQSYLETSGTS
FGF22 binding: binders of human FGF22 protein, primary screen, FGF22 synaptogenesis inhibitor project, biophysical, thermal shift, single point. activity (Tm shift, normalised), % at 9.99 µM. Fibroblast growth factor 22 (Homo sapiens), Q9HCT0. recombinant FGF22 thermal shift, SYPRO orange fluorescence; percent of sucrose octasulfate shift, DMSO zero. 1.5% of 340,000 active;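 active = mean Tm shift, scaled 0 neutral to 100 positive control, at about 1.3% or above, every replicate too, limit read from the data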
RAD52 inh: RAD52 DNA annealing inhibitors, primary screen, biochemical, FRET, single point, set 2; recombinant RAD52 DNA annealing, FRET fluorescence; AID 651710, 2012; 0.46% of 360,000 active; inhibition, % at 18.7 µM; DNA repair protein RAD52 homolog (Homo sapiens), P43351;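 active = every replicate showing at least 50% inhibition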
Starred values were filed as active, the others as inactive; i = inactive; ? = inconclusive; nt = no result given; ! = a repeat was not active.

SMILES	DENV2 CPE	ERAP1 inh	AF4-AF9 inh	FGF22 binding	RAD52 inh
C[C@@H]1CN([C@H](C)CO)C(=O)c2cc(NC(=O)c3ccncc3)ccc2O[C@@H]1CN(C)C(=O)Nc1ccc(C(F)(F)F)cc1	-7	-1	-1	0	-14
COc1ccc(NC(=O)C2(C)Cc3c(-c4ccc5c(c4)OCO5)ccnc3O2)cn1 (stereo not given)	8	-3	-3	44*	-17
COc1ccc2c3c([nH]c2c1)[C@H](CO)N(C(=O)c1ccccc1)CC31CCN(C(=O)c2cccc(F)c2)CC1	-12	1	-3	0	15
Cc1cc(C)cc(C(=O)N2CCN=C2c2ccccc2)c1	nt	-8	1	43*	-14
COC(=O)C1=C(C)Nc2nc(SCc3ccccc3)[nH]c(=O)c2C1c1cccs1 (stereo not given)	3	7	49*	0	-11
COc1ccc(C#Cc2ccc3c(c2)[C@H]2[C@H](CCN2C(=O)c2ccccn2)[C@@H](CO)N3)cc1	-12	1	26*	nt	19
O=C(Nc1ccc(N2CCCCCC2)cc1)c1ccc[nH]1	-1	1	34*	-1	4
COc1ccc(S(=O)(=O)N(C)C[C@H]2OCCCC[C@@H](C)Oc3ccc(NC(=O)Nc4cccc5ccccc45)cc3C(=O)N([C@@H](C)CO)C[C@@H]2C)cc1	0	-5	-8	1.3*	-20
COc1ccc(N2C(=O)C(CN3CCN(C)CC3)C2c2ccccc2)cc1 (stereo not given)	-4	-5	-1	44*	-10
O=S(=O)(c1ccccc1)n1cc(-c2ccccn2)c(N2CCOCC2)n1	2	3	-5	1	11
O=C(O)CCc1ccc(-c2cccs2)n1CC(=O)Nc1ccccc1C(F)(F)F	3	-2	-13	43*	-10
COc1ccc2c3c([nH]c2c1)[C@@H](CO)N(Cc1ccccc1)CC31CN(C)C1	-6	71*	13	0	3
C[C@H](CO)N1C[C@H](C)[C@@H](CN(C)S(=O)(=O)c2cccs2)OCCCC[C@H](C)Oc2ccc(NC(=O)Nc3ccc4c(c3)OCO4)cc2C1=O	1	1	1	0	-5
CC(=O)Nc1cccc(NC(=O)Nc2ccc(F)cc2F)c1	-3	0	-3	0	-6
Cc1ccc(S(=O)(=O)Nc2ccc3c(c2)C(=O)N([C@@H](C)CO)C[C@H](C)[C@H](CN(C)Cc2ccc(C(F)(F)F)cc2)OCCCC[C@H](C)O3)cc1	-25	0	-1	0	-41
COCC#Cc1cnc2c(c1)C(=O)N([C@@H](C)CO)C[C@H](C)[C@H](CN(C)C(=O)Nc1ccccc1OC)O2	-11	0	-4	0	3
COc1ccc(Cl)cc1NC(=O)CN(C)C(=O)c1cccc(S(=O)(=O)N2CCN(C)CC2)c1	2	-5	5	0	11
C[C@@H]1CN([C@H](C)CO)C(=O)c2cc(C#C[C@@H](C)O)cnc2O[C@H]1CN(C)C(=O)c1ccc(F)cc1	43*!	2	-1	0	-11
Cc1ccc(S(=O)(=O)N(C)C[C@@H]2Oc3ccc(NC(=O)Nc4ccc(C(F)(F)F)cc4)cc3C(=O)N([C@@H](C)CO)C[C@@H]2C)cc1	-8	-1	0	2.8*	1
CCc1sc(N2[C@H](C#N)[C@@H](c3ccccc3-c3ccc(F)cc3)[C@@H]2CO)nc1C	12	0	-2	0	-7
Cc1nc2ccc(C(=O)Nc3cccc(NS(C)(=O)=O)c3)cn2c1N(C)C(=O)CCc1ccccc1	-7	5	0	0	-12
Nc1ncnc2c1ncn2[C@@H]1O[C@H](C(=O)N[C@@H](CCc2ccccc2)C(=O)O)[C@@H](O)[C@H]1O	28*	3	nt	0	8
CC(C)NC(=O)N(C)C[C@@H]1Oc2ccc(NC(=O)CCC(F)(F)F)cc2C(=O)N([C@H](C)CO)C[C@H]1C	16	2	-5	0	0
CN1CCN(C2Cc3ccccc3Sc3cc(C(F)(F)F)ccc32)CC1 (stereo not given)	-14	19	26*	-1	36
CCN1/C(=C/c2ccc3cc(C)cc(C)c3[n+]2CC)Sc2cc(C)ccc21	3	35*	28*	0	i
c1ccc(-c2ccc([C@H]3[C@H]4CNC[C@@H]3N4Cc3cc(-c4ccccc4)on3)cc2)cc1	?	nt	nt	0	nt
